# High-throughput results (PubChem)
# The list is not random: actives were taken first. Their share in the collection is about 7.9%.
# HT1080-NT tox = kills 2HG-producing HT-1080-NT fibrosarcoma cells; HT-1080-NT fibrosarcoma viability, CellTiter-Glo ATP luminescence, 48 h; Potency, µM (highest dose often 46.1 µM), without a hit: top-dose activity, negative = less viability, most hits filed as cytotoxic; actives 1.6% (n = 360,000); AID 686970;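 also: NT is the 2HG producing partner of a matched IDH1 knockdown line; 0% = DMSO-treated cells and -100% = media-only wells without cells; nearly all actives have a fitted effect of over 55% in size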
#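 Compounds were tested in concentration-response format on HT-1080-NT cells for 48 hours at 37 degrees C. Cell viability came from CellTiter-Glo luminescence; curves were classified by r2, response magnitude and activity.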
# MCF10A rereplic = induces DNA re-replication in MCF 10a normal breast cells; MCF 10A DNA re-replication, Hoechst nuclear intensity, 48 h; Potency, µM (series often up to 46.1 µM), for the others: at the top dose activity, positive = re-replication, actives largely listed as activators; actives 2.9% (n = 350,000); AID 624296; also: % of control where 0% means no effect; nearly all actives have a fitted effect of over 50% in size
# SW480 rerep = induces DNA re-replication in SW480 colon adenocarcinoma cells; actives 1.8% (n = 340,000); SW480 DNA re-replication, Hoechst DNA content imaging, 48 h; Potency, µM (series often up to 46.1 µM), inactives show top-dose re-replication activation, hits mostly activators; AID 624297; also: % of control where 0% means no effect; nearly all actives have a fitted effect of over 55% in size
#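 Compounds, transferred as 23 nL by pin tool, were incubated with cells for 48 hr; DNA content per nucleus was then quantified by Hoechst staining and fluorescence plate imaging.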
# KB-3-1 cytotox = KB-3-1 parental cell cytotoxicity | KB-3-1 viability, CellTiter-Glo ATP luminescence, 72 h | Potency, µM (doses to about 46.1 µM), most hits filed as cytotoxic | actives 1.4% (n = 400,000) | AID 1347075; also: % is scaled to controls: 0 for no effect and ±100 for the full control effect; nearly all actives have a fitted effect of over 60% in size
#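 Multi-concentration cytotoxicity screen in KB-3-1 cells grown in DMEM lacking phenol red with 10% FBS. After 72 h at 37 °C with compound, ATP-dependent luminescence was recorded.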
# HT1080 IDH1KD tx = kills HT-1080 cells with IDH1 knockdown; HT-1080 IDH1 knockdown viability, ATP luminescence, 48 h; Potency, µM (titrated, usually from 46.1 µM), for inactives: top-dose activity, negative = toxicity, actives largely listed as cytotoxic; actives 2% (n = 360,000); AID 686971;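 also: 0% = DMSO wells and -100% = cell-free medium wells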
#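 IDH1KD HT-1080 cells, 750/well, RPMI + 5% FBS; compound pinned after 2 h settling; 48 h, 37 °C; CellTiter-Glo luminescence; % activity normalised to DMSO and no-cell wells; curves fitted, classed by r2 and efficacy.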
# KB-V1 MDR tox = kills drug-selected multidrug resistant KB-V1 cells. Potency, µM (titrated, usually from 46.1 µM), actives largely listed as cytotoxic. AID 1347076. KB-V1 MDR cells viability, CellTiter-Glo, 72 h. actives 3.4% (n = 400,000); also: % is scaled to controls: 0 for no effect and ±100 for the full control effect; nearly all actives have a fitted effect of over 60% in size
#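 KB-V1, DMEM (no phenol red) + 10% FBS; cpd pin-transferred, titration series; 72 h, 37 degrees C; CellTiter-Glo, luminescence. Data normalized, curve-fit.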
# * = called active by the depositor; i = inactive; ? = inconclusive; . = no result given; [ ] = remark or other dose. Calls follow the shape of the dose curve; as a rule, active = well fitted curve in the direction sought with a large enough effect; inconclusive = small, poorly fitted or top-dose-only effect, or another doubt; inactive = no such curve, though single readings can be large; an effect the other way counts as inactive or inconclusive. Potency is read from the fitted curve at half-maximal effect.
SMILES,HT1080-NT tox,MCF10A rereplic,SW480 rerep,KB-3-1 cytotox,HT1080 IDH1KD tx,KB-V1 MDR tox
Cc1ccc(/C=N/n2cc(-c3ccccc3)[nH]c2=S)s1,-5.7%,5.6%[9.22 µM],18.4µM*,i,0.6%,i
COc1ccc(NS(=O)(=O)c2cc(C(=O)N3CCN(C/C=C/c4ccccc4)CC3)ccc2C)cc1,-7.5%,11.1%,-0.9%,18.4µM*,-12.2%,5.8µM*
COc1ccc(OC)c(-c2nc3c(C)n[nH]c(=O)c3[nH]2)c1,?,23.7%,8.0%,i,?,18.4µM*
COc1ccccc1NC(=O)CSCc1cc(=O)c2cccc(Cl)c2[nH]1,.,.,.,i,.,i
NC(N)=N/N=C/c1ccc(Cl)cc1Cl,?,0.8%,?,?,16.4µM*,?
O=C(c1cccs1)N(CC1CCCO1)c1nc(-c2ccccc2)cs1 (stereo not given),-7.8%,18.5%,7.7%,i,-8.4%,i
O=C(NC(=S)N1CCCC1)c1ccccc1F,0.5%,2.9%,-5.0%,i,-1.5%,i
CC(OC(=O)c1cc(-c2cccnc2)nc2ccccc12)C(=O)Nc1ccc2ccccc2c1 (stereo not given),1.1%,16.4µM*,1.9%,i,12.5%,i
CC(C)CC(N)c1csc(Nc2ccc(C(=O)N(C)Cc3ccccc3)cn2)n1 (stereo not given),4.61µM*,.,.,?,5.8µM*,i
N#Cc1c2ccc(OCC(N)=O)cc2n2ccccc12,?,22.0%,10.1%,?,-15.9%,i
COc1ccc(C(NC(=O)C2CCN(Cc3ccc(Oc4ccccc4)cc3)CC2)c2ccccn2)cc1 (stereo not given),14.6µM*,.,.,i,23.1µM*,i
O=C(c1ccc(N2CCCCC2)c([N+](=O)[O-])c1)N1CCN(S(=O)(=O)c2ccccc2)CC1,1.7%,-6.7%,-108.3%,i,-5.2%,i
COc1ccc2nc(N=Nc3ccc(O)c4ccccc34)sc2c1,7.31µM*,8.2µM*,?,?,5.8µM*,?
CC1CN(S(=O)(=O)c2cccc(C(=O)N(CCc3ccccc3)Cc3ccccc3)c2)CC(C)O1 (stereo not given),-8.0%,?,?,i,-26.5%,?
COc1cc(C(=O)Nc2cccc(S(=O)(=O)N3CCCC3)c2)cc(OC)c1C,-3.0%,?,0.7%,?,-8.7%,23.1µM*
Cc1ccc(CCNC(=O)NCc2noc3ccc(C)cc23)cc1,.,.,.,i,.,i
O=C(CN1c2ccc(Br)cc2-c2ccccc2S1(=O)=O)N1CCCCC1,.,.,.,i,.,i
Cc1nc2ccccc2n1CC(O)COc1ccccc1Cl (stereo not given),-12.8%,7.4%,-7.6%,i,-12.2%,i
Cc1cccc(-c2nn(-c3ccccc3)cc2CNCCO)c1,.,.,.,i,.,i
O=C(N/N=C/c1cn(-c2ccccc2)nc1-c1cccnc1)c1cccnc1,3.2%,-7.8%,0.9%,i,10.8%,i
COc1ccc(/C=C/c2ccccn2)cc1,.,.,.,23.1µM*,.,i
COc1ccc(/C=N\NC(=O)c2cc3c(ccc4ccccc43)o2)cc1O,?,11.6µM*,?,?,4.61µM*,i
CC(=O)c1ccc(COC(=O)c2cc3ccccc3oc2=O)cc1,0.2%,-1.1%,?,i,6.5%,i
Cc1ccc(NC(=O)CSc2nc3ccccc3c3nc4ccccc4n23)cc1,0.398µM*,1.46µM*,0.651µM*,0.92µM*,0.282µM*,1.64µM*
CCC(c1nnnn1C(C)(C)C)N1CCN(C2CCCC2)CC1 (stereo not given),9.0%,-15.8%,1.1%,i,12.6%,i
O=C(Nc1cc([N+](=O)[O-])ccc1O)c1ccc2c(c1)C(=O)N(Cc1ccco1)C2=O,-8.2%,1.1%,-3.7%,i,2.3%,i
